Measurements: PubChem BioAssay (NCI)
Compounds without any hit were thinned out: in the full panel of roughly 83,000, 20% have a hit.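 48-hour exposure, single concentration, 96-well plates; percent growth endpoint where 0 means no net growth. Active: below 10.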 Unmarked numbers belong to inactive results. Activity calls are given as the source filed them.

Key:
Experiment in all cases: NCI-60 one-dose screen, 48 h (100 = growth as untreated, 0 = no growth, -100 = all killed)
Conditions in all cases: 10 µM unless noted
[1] = test system: HCT-15 colon
[2] = test system: HT29 colon
[3] = test system: SNB-75 CNS
[4] = test system: SNB-19 CNS
[5] = test system: U251 CNS
[6] = test system: PC-3 prostate
[7] = test system: SK-MEL-5 melanoma
[8] = test system: UACC-62 melanoma
[9] = test system: LOX IMVI melanoma
[10] = test system: SK-MEL-28 melanoma

With `COc1cccc(NC(=O)NCCNc2nccc(-c3c(-c4ccc(F)cc4)nc4sccn34)n2)c1` the growth [1] was 56.4%, the growth [2] was 39.8% and the growth [3] was 48.3%. The growth [4] was 86.3%, the growth [5] was 77.6% and the growth [6] was 89.9%. The growth [7] was 61.6%, the growth [8] was 68.2% and the growth [9] was 72.6%. For the same compound, the growth [10] was 92.2%.
`O=C1NCCN1/N=C/c1c(Cl)nc2n1CCS2` was tested, and the growth [1] was 101%, the growth [2] was 108% and the growth [3] was 101%. The growth [4] was 108%, the growth [5] was 86.1% and the growth [6] was 76.3%. The growth [7] was 132%, the growth [8] was 135% and the growth [9] was 101%. For the same compound, the growth [10] was 107%.
`C=CCNC(=S)NNc1ccc([N+](=O)[O-])cn1` was tested, and the growth [1] was 100%, the growth [2] was 90.5% and the growth [3] was 81.8%. For the same compound, the growth [4] was 103%, the growth [5] was 101% and the growth [6] was 100%. It also gave a growth [7] of 94.3%, a growth [8] of 99.3% and a growth [9] of 82%. It also gave a growth [10] of 106%.
In the case of `NNC(=S)N1N=C(c2cc3ccccc3o2)CC1c1c[nH]c2ccccc12` (stereo not given), the growth [1] is reported as 30.4%, the growth [2] is reported as 34.1% and the growth [3] is reported as 88.4%. For the same compound, the growth [4] was 35.5%, the growth [5] was 36% and the growth [6] was 29.2%. It also gave a growth [7] of 42.1%, a growth [8] of 15.4% and a growth [9] of 26%. It also gave a growth [10] of 40.2%.
Compound `O=C(Nc1ccc(Cl)cn1)C1(c2ccccc2)CCCCC1` has a growth [1] of 112%, a growth [2] of 85.6% and a growth [3] of 106%. The growth [4] was 106%, the growth [5] was 97.5% and the growth [6] was 104%. It also gave a growth [7] of 91.6%, a growth [8] of 94.4% and a growth [9] of 101%. It also gave a growth [10] of 105%.
With `Cc1cc(CSc2ccc(Cl)cc2)ccc1N` the growth [1] was 98.3%, the growth [2] was 106% and the growth [3] was 87.3%. For the same compound, the growth [4] was 84.3%, the growth [5] was 78.6% and the growth [6] was 76.5%. For the same compound, the growth [7] was 103%, the growth [8] was 90.5% and the growth [9] was 98.6%. It also gave a growth [10] of 111%.
For `O=C1C(=O)c2ccccc2C(O)=C1CCCc1ccc(Oc2ccccc2)cc1`, the growth [1] was 74.1%, the growth [2] was 113% and the growth [3] was 71.2%. The growth [4] was 62%, the growth [5] was 36.1% and the growth [6] was 37.5%. The growth [7] was 55.1%, the growth [8] was 36.5% and the growth [9] was 38.9%. For the same compound, the growth [10] was 74.8%.
In the case of `Cc1nc(NC(=S)Nc2ccc(F)cc2)sc1C(=O)NNC(=S)Nc1ccc(F)cc1`, the growth [1] is reported as 61.9%, the growth [2] is reported as 61.7% and the growth [3] is reported as 113%. The growth [4] was 76.9%, the growth [5] was 53.1% and the growth [6] was 52.1%. The growth [7] was 48.8%, the growth [8] was 36.9% and the growth [9] was 70.6%. The growth [10] was 78%.
Compound `COc1ccc(-c2nc(Nc3nc4ccccc4[nH]3)nc(N)c2C#N)cc1` has a growth [1] of 101%, a growth [2] of 96% and a growth [3] of 84.9%. The growth [4] was 98.1%, the growth [5] was 110% and the growth [6] was 88.1%. For the same compound, the growth [7] was 95.3%, the growth [8] was 89.3% and the growth [9] was 93.9%. It also gave a growth [10] of 114%.
`c1ccc(Nc2ccccn2)cc1` showed a growth [1] of 96.2%, a growth [2] of 99.4% and a growth [3] of 118%. The growth [4] was 98.9%, the growth [5] was 103% and the growth [6] was 102%. The growth [7] was 106%, the growth [8] was 93.7% and the growth [9] was 102%. For the same compound, the growth [10] was 112%.
For `COC(=O)c1ccc2[nH]c(O)c(C(=Nc3ccc(N(C)C(=O)CN4CCN(C)CC4)cc3)c3cccc(OC)c3)c2c1`, the growth [1] was 7.72% (active), the growth [2] was -2.16% (active) and the growth [3] was -2.49% (active). The growth [4] was 12.7%, the growth [5] was 11.7% and the growth [6] was 20.3%. The growth [7] was 6.71% (active), the growth [8] was 36.6% and the growth [9] was 8.47% (active). It also gave a growth [10] of 19.5%.
`COc1ccc(C(=O)c2no[n+]([O-])c2C(=O)c2ccc(OC)cc2)cc1` was tested, and the growth [1] was 20.1%, the growth [2] was 10.1% and the growth [3] was -99.3% (active). The growth [4] was 97.7%, the growth [5] was 35.9% and the growth [6] was -37.7% (active). For the same compound, the growth [7] was 85.5%, the growth [8] was 78.9% and the growth [9] was -69.2% (active). The growth [10] was 109%.
Compound `COC1(OC)N=C(N)C2(C#N)C3(C(=O)Nc4ccccc43)C12C#N` (stereo not given) has a growth [1] of 83.8%, a growth [2] of 98.9% and a growth [3] of 66.5%. For the same compound, the growth [4] was 108%, the growth [5] was 67.9% and the growth [6] was 87%. The growth [7] was 81.8%, the growth [8] was 47% and the growth [9] was 50.3%. It also gave a growth [10] of 103%.
Compound `CC1(c2ccc(Br)cc2)NC(=O)NC1=O` (stereo not given) has a growth [1] of 106%, a growth [2] of 106% and a growth [3] of 99.3%. The growth [4] was 105%, the growth [5] was 97.2% and the growth [6] was 103%. The growth [7] was 104%, the growth [8] was 101% and the growth [9] was 100%. It also gave a growth [10] of 112%.
`COc1cc(-c2c3c(cn2CCN2CCCCC2)-c2oncc2CC3)cc(OC)c1OC` gave a growth [1] of 98.3%, a growth [2] of 84% and a growth [3] of 81.4%. It also gave a growth [4] of 99.8%, a growth [5] of 101% and a growth [6] of 89.7%. The growth [7] was 98.3%, the growth [8] was 90.4% and the growth [9] was 97.7%. It also gave a growth [10] of 100%.
`Cc1c(O)c(N=Nc2ccc(C(=O)O)c(O)c2)c2ccccc2c1O` showed a growth [1] of 117%, a growth [2] of 96.9% and a growth [3] of 109%. It also gave a growth [4] of 105%, a growth [5] of 101% and a growth [6] of 77.4%. For the same compound, the growth [7] was 96.1%, the growth [8] was 92.5% and the growth [9] was 86.4%. It also gave a growth [10] of 131%.
`CCCNC(=O)Oc1ccc(/C(=C(/CC)Cc2ccccc2)c2ccc(OCCN(CC)CC)cc2)cc1` was tested, and the growth [1] was 7.99% (active), the growth [2] was -14.8% (active) and the growth [3] was 63.6%. It also gave a growth [4] of 87.7%, a growth [5] of 45.1% and a growth [6] of 60.8%. The growth [7] was 39.8%, the growth [8] was 91.7% and the growth [9] was 63.9%. For the same compound, the growth [10] was 92.9%.
Work on `Clc1ccc(N/N=C/c2ccccn2)nc1` yielded a growth [1] of 20.6%, a growth [2] of 27.3% and a growth [3] of 21.7%. It also gave a growth [4] of 28.2%, a growth [5] of 18.1% and a growth [6] of 39.3%. The growth [7] was -66.3% (active), the growth [8] was -7.02% (active) and the growth [9] was -6.42% (active). It also gave a growth [10] of 20%.
`CCOC(=O)C1CCCN1C(=O)C1(NC(C)=O)CCCC1` (stereo not given) was tested, and the growth [1] was 106%, the growth [2] was 124% and the growth [3] was 95.7%. It also gave a growth [4] of 125%, a growth [5] of 104% and a growth [6] of 95.6%. It also gave a growth [7] of 109%, a growth [8] of 121% and a growth [9] of 104%. The growth [10] was 114%.
Work on `CC(=O)OCC1O[C@@H](OC(C)=O)[C@@H](NC(=O)NS(=O)(=O)c2ccccc2)C(OC(C)=O)[C@@H]1OC(C)=O` (stereo not given in full) yielded a growth [1] of 96.6%, a growth [2] of 111% and a growth [3] of 91.2%. The growth [4] was 98.7%, the growth [5] was 106% and the growth [6] was 102%. The growth [7] was 102%, the growth [8] was 101% and the growth [9] was 99.6%. It also gave a growth [10] of 108%.
With `C[C@]12C=CC(=O)C=C1[C@@H](F)C[C@@H]1[C@@H]2[C@@H](O)C[C@@]2(C)[C@H]1CC[C@]2(O)C(=O)CO` the growth [1] was 108%, the growth [2] was 103% and the growth [3] was 145%. For the same compound, the growth [4] was 96.2%, the growth [5] was 108% and the growth [6] was 97.1%. For the same compound, the growth [7] was 120%, the growth [8] was 110% and the growth [9] was 103%. The growth [10] was 124%.
`C/C=C/C/C=C/[C@H](C)C[C@H](O)[C@@H]1C[C@@H]2O[C@H]2/C=C/[C@H](O)[C@@H](O)/C=C/C[C@H](C)CC(=O)O1` was tested, and the growth [1] was 66.1%, the growth [2] was 68.4% and the growth [3] was 90.9%. It also gave a growth [4] of 97.4%, a growth [5] of 87.4% and a growth [6] of 115%. For the same compound, the growth [7] was 72.9%, the growth [8] was 71.3% and the growth [9] was 88.3%. It also gave a growth [10] of 101%.
With `COc1ccccc1CNCCCN1C(=O)c2ccc3c4c(ccc(c24)C1=O)C(=O)N(CCCNCc1ccccc1OC)C3=O` the growth [1] was -69.2% (active), the growth [2] was -59.5% (active) and the growth [3] was -95.7% (active). For the same compound, the growth [4] was -68.8% (active), the growth [5] was -89.5% (active) and the growth [6] was -59.9% (active). The growth [7] was -100% (active), the growth [8] was -72.5% (active) and the growth [9] was -63.1% (active). The growth [10] was -90.6% (active).
With `Cc1ncc(C(=O)Nc2ccc(CN3CCN(C)CC3)c(C(F)(F)F)c2)cc1C#Cc1c(N)ncc2ccc(F)cc12` the growth [1] was -93.2% (active), the growth [2] was -87.4% (active) and the growth [3] was -3.33% (active). For the same compound, the growth [4] was -99.6% (active), the growth [5] was -88.3% (active) and the growth [6] was -83.6% (active). The growth [7] was -70.2% (active), the growth [8] was -28.7% (active) and the growth [9] was -74.2% (active). The growth [10] was -85.8% (active).
Compound `COc1cc(NC(=O)CSc2nc3ccc(Cl)cc3c(=O)n2-c2ccc(F)cc2)cc(OC)c1OC` has a growth [1] of 84.5%, a growth [2] of 97.9% and a growth [3] of 72.6%. For the same compound, the growth [4] was 82.2%, the growth [5] was 82.1% and the growth [6] was 73%. The growth [7] was 73.9%, the growth [8] was 71.3% and the growth [9] was 73.5%. It also gave a growth [10] of 95.4%.
Compound `COCn1c(C(=O)OC)cc2oc(/C=C3/SC(=S)N(N)C3=O)cc21` has a growth [1] of 105%, a growth [2] of 97.2% and a growth [3] of 64.6%. The growth [4] was 97.2%, the growth [5] was 75.8% and the growth [6] was 57.2%. It also gave a growth [7] of 91.7%, a growth [8] of 94% and a growth [9] of 87.3%. It also gave a growth [10] of 92.9%.
Work on `COc1ccc(C(=O)NCCNc2nccc(-c3c(-c4ccc(F)cc4)nc4sccn34)n2)cc1` yielded a growth [1] of 36.6%, a growth [2] of 14.6% and a growth [3] of 50.9%. It also gave a growth [4] of 61.9%, a growth [5] of 55.4% and a growth [6] of 49.5%. For the same compound, the growth [7] was 38.1%, the growth [8] was 47.4% and the growth [9] was 43.3%. For the same compound, the growth [10] was 76.7%.
